Source: PubChem
Shown are actives, neighbours in structure and some others; about 1.4% of the full set was active somewhere.
HePTP inhibitor: inhibitors of human HePTP phosphatase. AID 521. hit rate 0.64% among 110,000. inhibition, % at 20 µM. recombinant HePTP phosphatase activity, OD absorbance. P35236; in the data active = inhibition above about 50%;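 also: plate controls were vehicle for no effect and reference inhibitor for full effect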
Target sequence (P35236 whole entry, looked up): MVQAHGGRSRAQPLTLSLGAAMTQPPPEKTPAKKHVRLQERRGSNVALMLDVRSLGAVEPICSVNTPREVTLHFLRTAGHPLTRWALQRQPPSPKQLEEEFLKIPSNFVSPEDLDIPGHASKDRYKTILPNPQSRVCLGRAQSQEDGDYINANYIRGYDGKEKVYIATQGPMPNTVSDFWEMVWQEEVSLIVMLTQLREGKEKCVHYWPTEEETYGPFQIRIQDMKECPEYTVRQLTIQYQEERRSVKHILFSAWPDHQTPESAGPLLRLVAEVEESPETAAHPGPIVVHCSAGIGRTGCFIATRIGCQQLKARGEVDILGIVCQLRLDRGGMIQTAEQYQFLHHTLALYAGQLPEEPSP
PLAP activator: activates human placental alkaline phosphatase; hit rate 1.2% among 96,000; P05187; purified PLAP enzyme, luminescent substrate read-out; hits give high values; activation fold at 20 µM; in the data active = activation fold above about 2
MKP-1 inh: blocks human MKP-1 phosphatase activity. P28562. recombinant MKP-1, OMFP hydrolysis fluorescence. inhibition, %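 (compounds tested at a single concentration somewhere between 10 and 100 µM)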. hit rate 0.15% among 65,000. AID 374;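 active = inhibition above about 50%, limit read from the data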;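 also: 0% = DMSO max control wells and 100% = wells with enzyme stopped by NaOH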
Cdc25B block: inhibitors of human Cdc25B phosphatase; P30305; inhibition, %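 (compounds tested at 10 µM final in the well)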; hit rate 0.1% among 65,000; recombinant Cdc25B, OMFP fluorescence Ex485/Em525; in the data active = inhibition above about 50%
BAP1 inh: blocks human BAP1 ubiquitin-AMC hydrolysis; Q92560; AID 436; calls only at 20 µM; hit rate 0.48% among 72,000; recombinant BAP1, Ub-AMC hydrolysis fluorescence kinetic; hits give low values;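 active = activity remaining at or below 50% of control, provided the compound also passes the data quality filters; inactive = the rest, including low values that fail the filters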;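 also: 100% = DMSO wells rate and 0% = substrate alone blank rate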
Active calls of the source: *.

How did O=C(COc1ccc(Cl)cc1Cl)Nc1ccc(Br)c(Cl)c1 do in these assays?
HePTP inhibitor: -0.7

Results for COc1cccc(C(=O)Nc2ccc(-c3nc4cc(C)c(C)cc4o3)c(O)c2)c1 ?
HePTP inhibitor: 9.3

How did COc1ccc(CCNC(=O)c2cc(-c3cc(C)ccc3O)n[nH]2)cc1OC do in these assays?
PLAP activator: 2.9*

Results for CCCCCCOC(=O)c1ccc(NC(=O)c2cc(OC)c(OC)c(OC)c2Br)cc1 ?
PLAP activator: 2*

How did CCOC(=O)c1ccc(N2C(=O)CC(NCCc3ccc(OC)cc3)C2=O)cc1 (stereo unspecified) do in these assays?
HePTP inhibitor: -2.5

What do the screens show for `CC(=O)c1c(C)[nH]c(C(=O)OCC(=O)N2CCN(S(=O)(=O)c3ccc(C)cc3C)CC2)c1C`?
PLAP activator: 2*

Results for COc1cccc2c1NC(c1ccccc1Cl)C1CC=CC21 (stereo unspecified) ?
HePTP inhibitor: -5.9

What do the screens show for `COc1ccc(/C(C)=N/NC(=O)CCc2c(C)n[nH]c2C)cc1OC`?
HePTP inhibitor: 1.5

Results for O=C(N/N=C\c1ccccc1O)c1cncc(Br)c1 ?
HePTP inhibitor: 9.5

What do the screens show for `COc1cc(/C=C2\SC(=Nc3cccc(Cl)c3C)NC2=O)cc(OC)c1OC`?
HePTP inhibitor: -10.0

How did O=C(CSc1ncn[nH]1)Nc1ccccc1-c1ccccc1 do in these assays?
PLAP activator: 1.4

Results for Cc1cc(C)nc(Nc2ncc(O)n2-c2ccc(C)c(Cl)c2)n1 ?
HePTP inhibitor: 2.2; PLAP activator: 1.9; MKP-1 inh: 1.1; Cdc25B block: 2.1; BAP1 inh: inactive

Results for CN(C)CCNc1oc(COc2ccc(Cl)cc2Cl)nc1C#N ?
PLAP activator: 2*

Results for CN(C(=O)CN1CCC(NC(=O)C2CCCCC2)CC1)C1CCCCC1 ?
HePTP inhibitor: 1.3; PLAP activator: 2*; MKP-1 inh: 15.1; Cdc25B block: -1.7; BAP1 inh: inactive

Results for COc1cc(/C=C2/SC(=S)NC2=O)ccc1OS(=O)(=O)c1ccccc1[N+](=O)[O-] ?
HePTP inhibitor: 58.8*

What do the screens show for `COC(=O)c1cc(NC(=O)c2ccc(-c3ccc([N+](=O)[O-])cc3)o2)cc(C(=O)OC)c1`?
HePTP inhibitor: -3.1

Results for COc1ccc(C=Nc2ccc3c(c2)nc(C)n3C)cc1 ?
HePTP inhibitor: -5.0

Results for COc1ccc(NC(=O)C(=O)N/N=C/c2cc(C)n(-c3cccc(Cl)c3Cl)c2C)c(OC)c1 ?
PLAP activator: 2*

How did Cc1c(C(=O)O)c(-c2ccccc2)nn1-c1ccccc1 do in these assays?
HePTP inhibitor: 11.3; PLAP activator: 1.3; MKP-1 inh: -1.7; Cdc25B block: -4.4; BAP1 inh: inactive

What do the screens show for `Cc1ccc(OCC(=O)Nc2ccccc2CO)c(C)c1`?
HePTP inhibitor: 0.1

How did Cc1cc(C(F)(F)F)nn1CC(=O)NNC(=S)Nc1ccc(Cl)cc1 do in these assays?
PLAP activator: 1.2

Results for CCOC(=O)C(=Cc1cc(OC)c(OC)cc1Br)C(=O)OCC ?
HePTP inhibitor: 3.3

What do the screens show for `O=C(Nc1ccc(S(=O)(=O)N2CCc3ccccc32)cc1)c1cccc([N+](=O)[O-])c1`?
HePTP inhibitor: -3.1

How did Cc1cc(C)cc(NC(=O)CN(c2ccccc2)S(C)(=O)=O)c1 do in these assays?
HePTP inhibitor: 3.9

Results for COc1ccc(CSc2nc3ccccc3[nH]2)cc1 ?
PLAP activator: 0.9

How did Cc1ccccc1NC1CC(C)N(C(=O)c2ccccc2)c2c(C)cccc21 (stereo unspecified) do in these assays?
HePTP inhibitor: 103.0*

Results for O=C(c1ccc([N+](=O)[O-])cc1)n1c2c(c3ccccc31)CCCC2 ?
HePTP inhibitor: 103.6*

What do the screens show for `O=C(CC(c1ccccc1)C1([N+](=O)[O-])C(=O)c2ccccc2C1=O)c1ccccc1` (stereo unspecified)?
BAP1 inh: inactive

How did O=C(O)CCCC(=O)NCc1ccc(C(=O)O)cc1 do in these assays?
HePTP inhibitor: -2.0

Results for COc1ccccc1/C=C1\SC(N2CCCC2)=NC1=O ?
HePTP inhibitor: 2.2

What do the screens show for `CN1CCN(C2=NC(=O)/C(=C/c3ccc4c(c3)OCO4)S2)CC1`?
HePTP inhibitor: 6.2

Results for O=C(O)CN1C(=O)/C(=C2\SC(=S)N(/N=C/c3cc([N+](=O)[O-])ccc3O)C2=O)c2ccccc21 ?
HePTP inhibitor: 102.3*

How did O=C1NC(=S)NC(=O)C1=Cc1cc(Br)c(Sc2ccc(Cl)cc2)o1 do in these assays?
HePTP inhibitor: 75.9*

How did COc1cccc(NC(=S)NNC(=O)c2c([N+](=O)[O-])c(C)nn2C)c1 do in these assays?
PLAP activator: 2.1*

What do the screens show for `O=C1C=CC(=O)c2c1c(-c1ccccc1)nn2-c1ccccc1`?
HePTP inhibitor: 70.7*

What do the screens show for `COc1ccc(O)c(-c2[nH]ncc2C(=O)c2ccccc2)c1`?
HePTP inhibitor: -3.8; MKP-1 inh: 3.8; Cdc25B block: -8.1

What do the screens show for `COc1ccccc1C1NC(=O)NC(C)=C1C(=O)OCCC(C)C` (stereo unspecified)?
BAP1 inh: inactive

How did Cc1cc(C(F)(F)F)nn1CC(=O)NNC(=S)NCC(C)C do in these assays?
PLAP activator: 2.6*

How did O=C(O)CCCCCN1C(=O)/C(=C2/C(=O)N(CC(=O)O)c3ccccc32)SC1=S do in these assays?
HePTP inhibitor: 5.5

Results for Cc1cc(N/C=C/C(=O)c2ccc(Cl)s2)no1 ?
HePTP inhibitor: 101.9*

What do the screens show for `Cc1nc2ncnn2c(N2CCN(c3cccc(C(F)(F)F)c3)CC2)c1C`?
HePTP inhibitor: 3.8; PLAP activator: 2*; MKP-1 inh: 27.8; Cdc25B block: -7.2; BAP1 inh: inactive

How did COc1cccc(C(=O)Nc2ccc(N3CCN(C(C)=O)CC3)cc2)c1 do in these assays?
HePTP inhibitor: -0.2

What do the screens show for `O=C(Nc1cccc(Cl)c1)c1cccc(NC(=S)Nc2ccc(F)cc2)c1`?
HePTP inhibitor: 103.9*

What do the screens show for `CC(c1nnc(SCC(=O)N2CC(=O)Nc3ccccc32)n1Cc1ccccc1)N(C)C` (stereo unspecified)?
PLAP activator: 2*

What do the screens show for `O=C(NCc1ccco1)c1cc(-c2ccccc2)nc2ccccc12`?
HePTP inhibitor: -8.3; PLAP activator: 0.6
